# Compounds with a hit are over-represented: about 0.41% of the library has one in this group of screens.
# YopH PTP inh: YopH (Yersinia) phosphatase inhibition | inhibition, % (no concentration beside the values) | fluorescence Ex485/Em525 | 140,000 tested, 0.16% active; in the data active = inhibition above about 50%
# RmlCD inh mix: inhibitors of RmlC and RmlD coupled enzymes; RmlC/RmlD coupled enzyme inhibition, 384-well mixture HTS; inhibition, % at 5.5 µM; 110,000 tested, 0.39% active; AID 1532; in the data active = inhibition above about 30%, passing the limit was not always enough
# RmlCD artifact: shows fluorescent artifact in RmlC/RmlD assay, dose-response counter-screen. shares compounds with RmlCD inh mix. RmlC/RmlD assay fluorescence artifact counter-screen. calls only. 360 tested, 96% active; call rule not given here;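 note: compound alone with no enzyme and no substrates present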
# * marks the source's active call; other numbers are inactive results; i = inactive; x = not tested or not shown; + = active, no number.
SMILES,YopH PTP inh,RmlCD inh mix,RmlCD artifact
COCCn1c(-c2ccc(-c3ccccc3Cl)o2)nc2c1c(=O)[nH]c(=O)n2CC(C)C,-32,144*,+
N#Cc1nc(-c2cccs2)oc1NCC1CCCO1 (stereo not drawn),4,107*,+
Cc1c(N=C2SCC(=O)N2/N=C\c2ccc(Br)cc2)c(=O)n(-c2ccccc2)n1C,-22,x,x
CCOC(=O)Nc1ccc2c(CN3C(=O)NC4(CCCC4)C3=O)cc(=O)oc2c1,-1,74*,+
CCCCn1c(=O)nc2n(-c3ccccc3)c3ccccc3cc-2c1=O,-39,37*,+
Cc1ccc2nc(SCc3nnc(-c4ccccc4Br)o3)[nH]c2c1,-18,9,x
CC(O)CNc1nc2ccccc2n1CC(=O)NCCc1ccc(Cl)cc1 (stereo not drawn),-12,x,x
CC(C)N(C(=O)COC(=O)c1cc(Cl)cc(Cl)c1N)C(C)C,8,-7,x
CCOC(=O)c1c(N)n(CCCOC(=O)c2ccco2)c2nc3ccccc3nc12,-30,34*,+
CCOC(=O)Cc1sc(N)nc1C,-38,x,x
CCOC(=O)c1c(C)nc(C)c(C(=O)OCC)c1-c1ccc(Br)cc1,-35,x,x
CCCCn1c(N)c(Sc2ccccc2)c(=O)[nH]c1=O,-31,7,x
CCCc1nnc(NC(=O)c2ccc(N3C(=O)C4C5C=CC(C5)C4C3=O)cc2)s1 (stereo not drawn),-21,-11,x
COc1ccccc1NC(=O)Cn1cnc2sc(C)c(S(=O)(=O)N3CCCCC3)c2c1=O,-24,x,x
CCOC(=O)C(NC(=O)NCc1ccc(F)cc1)(OCC)C(F)(F)F (stereo not drawn),-15,x,x
COc1cccc(-c2nc(CS(=O)(=O)CC(=O)N3CCc4ccccc4C3)c(C)o2)c1,80*,12,x
CC1(C)CC(=O)C=C(Nc2cccc(O)c2)C1,-42,-10,x
Cn1nc(C(=O)NCc2ccccn2)c2ccccc2c1=O,-46,-8,x
CCOc1ccc2c3c(c(=O)oc2c1OCC)CCCC3,-19,3,x
O=C(COC(=O)c1cc(-c2ccco2)nc2ccccc12)NCc1ccccc1,-26,-27,x
CCOC(=O)c1nn(-c2ccc(Cl)cc2)c2nc(-c3ccc(C)cc3)c(C#N)c(=O)n12,3,11,x
Cc1ccc(CN2CC(C(=O)Nc3ccc4c(C)cc(=O)oc4c3)CC2=O)cc1 (stereo not drawn),-22,30,+
COc1ccc2nc(-c3ccc(N)cc3)[nH]c2c1,0,24,x
CCCc1cc(C(=O)N2CCN(c3ccccc3C)CC2)cs1,-19,-5,x
COc1ccc(N2CSC3=C(C#N)C(c4cc(OC)c(OC)cc4OC)CC(=O)N3C2)c(OC)c1 (stereo not drawn),42,7,x
SMILES,YopH PTP inh,RmlCD inh mix,RmlCD artifact
CS(=O)(=O)N(CCc1ccccc1)CC(=O)NCc1cccnc1,-6,-9,x
Cc1ccccc1C(=O)OC1OC(=O)C(Cl)=C1N1CCOCC1 (stereo not drawn),-22,x,x
CC1=C(C(=O)OCCNC(=O)c2ccccc2O)C(c2ccccc2[N+](=O)[O-])C(C(=O)OCC2CCCO2)=C(C)N1 (stereo not drawn),-20,x,x
O=C(c1ccc(F)cc1)n1ccc(-c2cnc(-c3ccccc3)s2)n1,-8,80*,+
On1c(-c2ccccc2)nc2ccc(Cl)cc21,-44,-2,x
Cc1cc(OC(C)C)nc(NCc2ccccc2)n1,2,6,x
COC(=O)c1sc2cnccc2c1N,-34,34*,+
COc1cccc(N2CCN(C(=S)NCc3ccco3)CC2)c1,-13,-3,x
CCCCCCNC(=O)CC(NS(=O)(=O)c1ccc(OC)cc1)C(C)C (stereo not drawn),-23,x,x
COc1ccc(C(=O)OC2CCN(C)CC2)cc1,3,-11,x
COC1=C(Nc2ccc(OC)cc2)C(=O)c2ccccc2C1=O,-19,x,x
CCc1c(C)c2ccc(O)c(CN(C)C)c2oc1=O,-30,131*,+
Cc1ccc2nc3c(cc(C#N)c(=O)n3-c3nccs3)c(=O)n2c1,-23,107*,+
CCOC(=O)COc1ccc(/C=C2\NC(=S)N(CC)C2=O)cc1,-6,x,x
COc1ccc2c(c1)c1ncn(CCCN3CCOCC3)c(=O)c1n2C,-5,106*,+
CC(C)(C(=O)c1ccccc1)/[N+]([O-])=C/c1ccc(F)cc1,-27,-18,x
O=C(NCc1ccc(C(F)(F)F)cc1)C1CC(c2c(Cl)cccc2Cl)=NO1 (stereo not drawn),-8,-10,x
CCOC(=O)c1nc(C)n(-c2ccc(Cl)cc2)n1,52*,-1,x
CCOC(=O)N1CCC(N2C(=O)c3ccccc3C2Nc2ccc3c(c2)OCCO3)CC1 (stereo not drawn),-38,-11,x
CCC1OC23CCCCC2C(C#N)(C(=N)O3)C1(C#N)C#N (stereo not drawn),-5,-4,x
CCc1c(C)c2cc(Cl)c(O)c(CN(C)C)c2oc1=O,12,82*,+
Cc1ccc(CNC(=O)c2cnccn2)cc1,-13,x,x
COc1ccc(CCNC(=O)Cc2ccc(OCc3ccccc3)c(OC)c2[N+](=O)[O-])cc1OCc1ccccc1,-9,x,x
CCCCOCCCn1c(-c2ccco2)nc2nc3ccccc3nc21,-40,41*,+
S=C(NCCc1ccccc1)Nc1ccc(Br)cc1,-21,x,x
SMILES,YopH PTP inh,RmlCD inh mix,RmlCD artifact
CC(C)n1cnc2c(N(C)c3ccccc3)nc(N(CCN(C)C)Cc3ccccc3)nc21,x,8,x
COc1ccccc1NS(=O)(=O)c1cccc(N2CC(O)=C(c3ccccc3)C2=N)c1,-21,x,x
CCCCc1c(C)c(C#N)c2[nH]c3ccccc3n2c1=O,-53,11,x
Cc1cc(C)nc(SCC(=O)OCN2C(=O)c3ccccc3C2=O)n1,-34,-10,x
Cc1cc(=O)oc2cc(OC(=O)c3ccccc3)ccc12,x,46*,+
C[C@@H]1CC[C@H]2C(=O)N3[C@@H](CC[C@@H](C)[C@@H]3c3ccc(Br)cc3)C(=O)N2[C@H]1c1ccc(Br)cc1,-21,6,x
COc1ccc(OCCn2nnc(-c3ccc(Cl)cc3)n2)cc1,-14,x,x
N#Cc1c(N2CCCCC2)nc(N)c2c(N)nc3c(c12)CC(c1ccccc1)O3 (stereo not drawn),19,-13,x
CC(=O)/C(C#N)=C1\NC(=O)C(Cc2ccc(C)c(C)c2)S1 (stereo not drawn),-22,-2,x
NNc1nc(-c2ccccc2Cl)nc2sc3c(c12)CCCC3,-27,x,x
CCOC(=O)c1oc2ccc(Br)cc2c1CSc1nnc(C)s1,88*,9,x
N#Cc1c(-c2ccco2)cc(-c2ccccn2)nc1N,-11,46*,+
COc1cc(-c2nc3ccccn3c2/N=C/c2cc(OC)c(OC)c(OC)c2)ccc1O,-31,44*,+
Cc1cc2oc(=O)cc(CN3CCC(C)CC3)c2cc1Cl,-40,-21,x
O=C(CNC(=O)C(c1ccccc1)c1ccccc1)OCC(=O)c1cccs1,-29,x,x
CCCCOc1ccc(C2OC34CCCCC3C(C#N)(C#N)C2(C#N)C(=N)O4)cc1 (stereo not drawn),-25,161*,+
COc1ccc(NC(=O)C2CCN(S(=O)(=O)c3ccc(Br)s3)CC2)cc1OC,-28,x,x
CNC(=O)COC(=O)c1cc2c(C)nn(-c3ccc(F)cc3)c2s1,-33,16,x

# From PubChem
